Reference: PubChem BioAssay
Activity calls are given as the source filed them.

Assays:
[1] = binders of probe aFSTL3 on microarray, primary screen, stem cell growth factor project, biochemical, small-molecule microarray, fluorescence 635/667 (AID 1064); conditions: higher = more signal;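 also: measures binding of the biotinylated anti-FSTL3 antibody to printed compounds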
[2] = binders from COS7 lysate, DM2A8 probe, primary screen, torsin A project, cell lysate, small-molecule microarray, fluorescence 635/667 (AID 1065); conditions: higher = more signal, COS7 lysate expressing mutant human TOR1A
[3] = binders of probe aFGF2 on microarray, primary screen, stem cell growth factor project, biochemical, small-molecule microarray, fluorescence 635/667 (AID 1067); conditions: higher = more signal;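 also: measures binding of biotinylated aFGF2 protein to printed compounds on slides; z-score merges feature fluorescence and signal-to-noise across triplicate slides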
[4] = binders of probe aFGF10 on microarray, primary screen, stem cell growth factor project, biochemical, small-molecule microarray, fluorescence 635/667 (AID 1071); conditions: higher = more signal;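 also: score merges 667 nm spot intensity and signal to noise from triplicate slides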
[5] = target: Neurogenic locus notch homolog protein 2 (Homo sapiens) (UniProt Q04721); test: Notch2 binders on small-molecule microarrays, primary screen, biochemical, small-molecule microarray, 635 nm fluorescence, stem cell growth factors (AID 1073); conditions: Notch2 binding, higher = more signal
Chain of Neurogenic locus notch homolog protein 2 (Homo sapiens) (Q04721 whole entry, looked up, canonical isoform): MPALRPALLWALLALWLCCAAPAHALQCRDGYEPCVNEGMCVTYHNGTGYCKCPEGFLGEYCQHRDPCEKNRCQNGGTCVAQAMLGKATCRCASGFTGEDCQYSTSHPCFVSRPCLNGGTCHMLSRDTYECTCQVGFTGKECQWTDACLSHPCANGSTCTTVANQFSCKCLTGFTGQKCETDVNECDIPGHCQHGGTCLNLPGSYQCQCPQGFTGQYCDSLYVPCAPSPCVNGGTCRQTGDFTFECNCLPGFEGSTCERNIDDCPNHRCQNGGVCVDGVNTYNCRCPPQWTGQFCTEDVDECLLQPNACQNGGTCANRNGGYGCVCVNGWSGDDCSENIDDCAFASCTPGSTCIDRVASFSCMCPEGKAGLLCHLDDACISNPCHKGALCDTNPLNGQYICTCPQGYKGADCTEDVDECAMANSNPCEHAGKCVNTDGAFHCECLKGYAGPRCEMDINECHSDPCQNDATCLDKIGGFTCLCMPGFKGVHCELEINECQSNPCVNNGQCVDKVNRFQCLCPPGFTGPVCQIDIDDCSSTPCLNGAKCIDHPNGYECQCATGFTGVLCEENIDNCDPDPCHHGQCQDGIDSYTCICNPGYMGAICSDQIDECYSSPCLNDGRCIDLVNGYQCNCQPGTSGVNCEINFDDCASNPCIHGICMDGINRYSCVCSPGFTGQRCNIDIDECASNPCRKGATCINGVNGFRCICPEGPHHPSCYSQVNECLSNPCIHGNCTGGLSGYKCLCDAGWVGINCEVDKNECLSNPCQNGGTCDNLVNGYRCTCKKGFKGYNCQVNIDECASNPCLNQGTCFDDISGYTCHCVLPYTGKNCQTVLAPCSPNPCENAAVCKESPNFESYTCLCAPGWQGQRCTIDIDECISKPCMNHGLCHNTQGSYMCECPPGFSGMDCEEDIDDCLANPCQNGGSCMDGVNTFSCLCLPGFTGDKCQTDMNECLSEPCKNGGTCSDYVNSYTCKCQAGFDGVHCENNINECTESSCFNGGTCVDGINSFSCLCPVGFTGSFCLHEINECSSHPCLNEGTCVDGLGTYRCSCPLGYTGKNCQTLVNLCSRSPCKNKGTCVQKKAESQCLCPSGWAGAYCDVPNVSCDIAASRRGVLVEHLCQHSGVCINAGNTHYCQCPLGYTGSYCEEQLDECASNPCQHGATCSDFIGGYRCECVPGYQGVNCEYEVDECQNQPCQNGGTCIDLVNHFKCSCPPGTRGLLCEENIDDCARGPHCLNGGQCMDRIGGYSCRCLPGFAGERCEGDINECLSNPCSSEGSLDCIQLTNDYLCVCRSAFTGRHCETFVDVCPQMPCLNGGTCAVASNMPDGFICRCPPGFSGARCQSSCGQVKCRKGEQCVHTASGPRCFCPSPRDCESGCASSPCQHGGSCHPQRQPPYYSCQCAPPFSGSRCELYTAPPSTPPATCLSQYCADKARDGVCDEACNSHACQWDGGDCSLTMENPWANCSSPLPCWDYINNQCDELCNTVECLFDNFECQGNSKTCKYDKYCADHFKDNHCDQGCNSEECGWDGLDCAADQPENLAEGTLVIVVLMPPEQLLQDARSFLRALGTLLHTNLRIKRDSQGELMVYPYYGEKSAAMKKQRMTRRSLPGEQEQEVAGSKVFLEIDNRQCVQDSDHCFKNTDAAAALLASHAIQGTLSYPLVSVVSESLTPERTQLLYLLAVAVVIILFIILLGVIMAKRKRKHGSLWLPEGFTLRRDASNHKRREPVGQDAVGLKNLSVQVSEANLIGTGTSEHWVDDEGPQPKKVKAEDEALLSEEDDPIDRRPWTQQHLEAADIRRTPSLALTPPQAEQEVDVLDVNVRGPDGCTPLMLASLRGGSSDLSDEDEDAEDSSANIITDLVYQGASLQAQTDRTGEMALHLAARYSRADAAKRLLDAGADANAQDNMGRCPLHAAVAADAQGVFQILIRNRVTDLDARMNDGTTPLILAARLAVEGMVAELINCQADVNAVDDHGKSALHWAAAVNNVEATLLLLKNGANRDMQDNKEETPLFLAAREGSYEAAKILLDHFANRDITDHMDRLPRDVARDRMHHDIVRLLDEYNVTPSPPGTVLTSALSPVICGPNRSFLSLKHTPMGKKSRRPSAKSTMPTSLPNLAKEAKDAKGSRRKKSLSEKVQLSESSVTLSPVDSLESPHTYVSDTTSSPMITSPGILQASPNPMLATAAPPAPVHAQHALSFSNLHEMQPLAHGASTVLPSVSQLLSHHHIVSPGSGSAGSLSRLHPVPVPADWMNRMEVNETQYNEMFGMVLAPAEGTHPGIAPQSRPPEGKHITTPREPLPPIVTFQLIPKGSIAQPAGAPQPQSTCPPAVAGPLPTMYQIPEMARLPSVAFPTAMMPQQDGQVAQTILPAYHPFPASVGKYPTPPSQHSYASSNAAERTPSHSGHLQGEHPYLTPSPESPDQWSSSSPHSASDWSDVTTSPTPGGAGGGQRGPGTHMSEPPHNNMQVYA

[6] = target: Pro-neuregulin-1, membrane-bound isoform (Homo sapiens) (UniProt Q02297); test: NRG1 binders on small-molecule microarrays, primary screen, psychiatric disease protein project, biochemical, small-molecule microarray, fluorescence 635/667 (AID 1075); conditions: NRG1 binding, 635 nm fluorescence, higher = more signal;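 also: score combines 667 nm spot fluorescence with signal to noise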
[7] = test system: Neuregulin-1 EGF-like domain; test: binders of neuregulin-1 EGF-like domain, primary screen, biochemical, small-molecule microarray, 635 nm fluorescence (AID 1081); conditions: small-molecule microarray binding, higher = more signal;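 also: binding of the protein to compounds printed on small-molecule microarray slides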
[8] = FRG1 promoter luciferase signal modulators, primary screen, FRG1 inhibition for FSHD, cell-based, C2C12 myotubes, firefly/Renilla luciferase, luminescence (AID 1084); conditions: higher = more signal, called active from +8 up or from −8 down
[9] = binders of probe aFST on microarray, primary screen, stem cell growth factor project, biochemical, small-molecule microarray, fluorescence 635/667 (AID 1086); conditions: higher = more signal;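 also: score merges 667 nm fluorescence with signal-to-noise of each printed compound spot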
[10] = binders of probe aHhip on microarray, primary screen, stem cell growth factor project, biochemical, small-molecule microarray, fluorescence 635/667 (AID 1087); conditions: higher = more signal;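 also: score merges spot fluorescence at 667nm with spot signal to noise ratio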
[11] = test system: PRMT1 (protein arginine N-methyltransferase 1); test: PRMT1 binders on small-molecule microarrays, primary screen, biochemical, small-molecule microarray, 635 nm fluorescence (AID 1088); conditions: small-molecule microarray binding, higher = more signal;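 also: binding of Prmt1 protein to compounds spotted on small-molecule microarray slides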
[12] = yeast growth modulation, basal conditions, primary screen, YJM789 clinical isolate, OD600, 24 h (AID 1089);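 also: growth of clinical yeast isolate S. cerevisiae YJM 789 seeded 1000 cells per well; test concentration not given here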; conditions: S. cerevisiae YJM789 growth, higher = more signal, called active from +8 up or from −8 down
[13] = fission yeast growth modulation, primary screen, strain 972, OD600, 24 h, no modulator (AID 1090);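 also: basal condition with compound alone and no growth modifier present; test concentration not given here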; conditions: S. pombe 972 growth, higher = more signal, called active from +8 up or from −8 down
[14] = S. cerevisiae growth modulation with rapamycin, primary screen, strain BY4716, OD600, 96 h (AID 1091); conditions: higher = more signal, called active from +8 up or from −8 down; also: test concentration not given here
[15] = target: Torsin-1A-interacting protein 2 (Homo sapiens) (UniProt Q8NFQ8); test: LULL1 binders on small-molecule microarray, primary screen, cell lysate, human LULL1 lysate, 635/667 nm fluorescence (AID 1092); conditions: hLULL1 lysate binding, 635 nm fluorescence, higher = more signal;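 also: probe is lysate of COS7 cells overexpressing human LULL1; score merges per-feature 667 nm fluorescence with signal-to-noise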
[16] = E. coli growth modulation, two-sided OD650, primary screen, E. coli filamentation project, strain DRC41, 24 h (AID 1093); conditions: OD650, 24 h, higher = more signal, called active from +8 up or from −8 down;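 also: MC1000 strain lacking acrAB efflux and sulA so SOS filamentation is blocked; test concentration not given here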
[17] = small-molecule microarray binders of probe aLefty2, primary screen, biochemical, biotinylated probe, 635/667 nm fluorescence (AID 1094); conditions: higher = more signal;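 also: score merges spot fluorescence near 667 nm with spot signal-to-noise ratio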
[18] = test system: Noggin (protein binding on small-molecule microarray); test: Noggin binders on small-molecule microarray, primary screen, biochemical, 635/667 nm fluorescence (AID 1095); conditions: 635 nm fluorescence, higher = more signal;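 also: score merges 667 nm feature fluorescence with signal to noise over triplicate slides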
[19] = target: Neurogenic locus notch homolog protein 3 (Homo sapiens) (UniProt Q9UM47); test: NOTCH3 binders on small-molecule microarray, primary screen, biochemical, 635/667 nm fluorescence (AID 1096); conditions: NOTCH3 binding, 635 nm fluorescence, higher = more signal
Chain of Neurogenic locus notch homolog protein 3 (Homo sapiens) (Q9UM47 whole entry, looked up): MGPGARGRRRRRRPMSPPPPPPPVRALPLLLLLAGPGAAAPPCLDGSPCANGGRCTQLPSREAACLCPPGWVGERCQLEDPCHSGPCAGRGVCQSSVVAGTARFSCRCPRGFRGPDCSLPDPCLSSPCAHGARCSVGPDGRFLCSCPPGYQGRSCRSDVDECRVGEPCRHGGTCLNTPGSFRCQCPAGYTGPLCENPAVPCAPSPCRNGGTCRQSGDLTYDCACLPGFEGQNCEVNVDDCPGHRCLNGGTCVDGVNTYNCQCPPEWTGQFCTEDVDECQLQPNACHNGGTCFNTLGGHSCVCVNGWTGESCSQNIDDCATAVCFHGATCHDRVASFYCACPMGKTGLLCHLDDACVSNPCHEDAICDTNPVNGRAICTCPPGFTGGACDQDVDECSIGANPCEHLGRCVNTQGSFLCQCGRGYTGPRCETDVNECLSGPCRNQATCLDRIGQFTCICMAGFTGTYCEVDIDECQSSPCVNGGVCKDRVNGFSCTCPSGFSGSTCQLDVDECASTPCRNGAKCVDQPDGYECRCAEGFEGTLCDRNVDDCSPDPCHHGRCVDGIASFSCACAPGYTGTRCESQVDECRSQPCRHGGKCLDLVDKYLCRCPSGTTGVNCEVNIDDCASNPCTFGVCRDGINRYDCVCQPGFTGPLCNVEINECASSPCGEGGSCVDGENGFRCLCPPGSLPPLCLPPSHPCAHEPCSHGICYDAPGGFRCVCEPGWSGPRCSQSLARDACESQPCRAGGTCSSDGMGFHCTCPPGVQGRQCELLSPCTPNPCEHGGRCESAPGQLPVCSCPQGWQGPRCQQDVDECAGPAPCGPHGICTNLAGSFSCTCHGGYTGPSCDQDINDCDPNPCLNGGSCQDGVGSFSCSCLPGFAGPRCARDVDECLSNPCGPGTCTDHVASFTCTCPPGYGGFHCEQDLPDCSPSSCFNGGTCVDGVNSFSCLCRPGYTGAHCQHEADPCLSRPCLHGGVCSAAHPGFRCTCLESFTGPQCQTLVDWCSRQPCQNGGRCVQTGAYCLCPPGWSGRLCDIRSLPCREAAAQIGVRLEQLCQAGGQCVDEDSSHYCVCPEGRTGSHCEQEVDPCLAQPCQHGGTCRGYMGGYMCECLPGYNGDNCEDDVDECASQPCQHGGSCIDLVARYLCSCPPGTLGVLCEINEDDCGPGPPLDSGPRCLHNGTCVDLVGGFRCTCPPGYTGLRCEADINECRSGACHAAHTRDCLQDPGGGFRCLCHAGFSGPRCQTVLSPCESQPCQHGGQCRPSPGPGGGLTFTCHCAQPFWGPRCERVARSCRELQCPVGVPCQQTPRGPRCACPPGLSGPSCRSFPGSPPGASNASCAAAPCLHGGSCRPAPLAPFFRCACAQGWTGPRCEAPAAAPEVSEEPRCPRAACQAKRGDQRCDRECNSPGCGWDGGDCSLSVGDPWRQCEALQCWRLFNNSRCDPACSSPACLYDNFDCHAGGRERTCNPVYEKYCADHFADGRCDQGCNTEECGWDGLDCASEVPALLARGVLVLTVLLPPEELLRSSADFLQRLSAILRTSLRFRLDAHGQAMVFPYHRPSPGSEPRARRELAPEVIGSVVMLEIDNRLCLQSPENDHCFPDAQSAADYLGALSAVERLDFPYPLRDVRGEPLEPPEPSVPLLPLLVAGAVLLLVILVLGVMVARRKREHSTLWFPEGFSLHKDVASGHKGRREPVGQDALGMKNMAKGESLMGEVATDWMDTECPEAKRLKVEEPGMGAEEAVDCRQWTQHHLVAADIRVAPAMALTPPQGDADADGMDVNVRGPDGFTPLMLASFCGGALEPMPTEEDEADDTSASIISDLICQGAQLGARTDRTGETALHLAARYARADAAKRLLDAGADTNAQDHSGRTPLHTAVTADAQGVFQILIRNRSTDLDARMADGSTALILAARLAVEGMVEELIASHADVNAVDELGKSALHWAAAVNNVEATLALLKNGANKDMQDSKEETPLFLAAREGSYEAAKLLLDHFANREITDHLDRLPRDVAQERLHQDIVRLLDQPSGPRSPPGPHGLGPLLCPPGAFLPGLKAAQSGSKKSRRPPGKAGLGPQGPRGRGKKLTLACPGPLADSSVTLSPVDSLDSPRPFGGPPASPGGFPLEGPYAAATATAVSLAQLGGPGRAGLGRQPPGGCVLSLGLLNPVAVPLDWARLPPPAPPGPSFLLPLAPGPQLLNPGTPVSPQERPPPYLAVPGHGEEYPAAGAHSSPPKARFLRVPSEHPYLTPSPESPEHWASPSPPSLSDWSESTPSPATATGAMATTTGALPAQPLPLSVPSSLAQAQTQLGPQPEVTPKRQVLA

[20] = small-molecule microarray binders of probe aEGFR, primary screen, biochemical, biotinylated probe, 635/667 nm fluorescence (AID 1097); conditions: higher = more signal;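 also: probe is a biotinylated anti-EGFR antibody binding compounds printed on slides; score combines fluorescence near 667 nm and signal to noise of each spot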

SMILES	composite z-score [1]	composite z-score [2]	composite z-score [3]	composite z-score [4]	composite z-score [5]	composite z-score [6]	composite z-score [7]	z-score [8]	composite z-score [9]	composite z-score [10]	composite z-score [11]	z-score [12]	z-score [13]	z-score [14]	composite z-score [15]	z-score [16]	composite z-score [17]	composite z-score [18]	composite z-score [19]	composite z-score [20]
COc1ccc([Si](C)(C)[C@@H]2[C@@H](CC(=O)N3Cc4ccccc4C[C@H]3CO)O[C@]3(C(=O)N(Cc4ccc(N5C(=O)c6cccc7cccc5c67)cc4)c4ccccc43)[C@H]2C)cc1	-0.184	0.614	-0.0136	0.637	1.21	0.325	1.17	-1.88 (inactive)	0.0242	-0.361	1.55	-0.297 (inactive)	0.389 (inactive)	1.39 (inactive)	1.74	-0.465 (inactive)	0.104	1.14	1.04	0.0717
CC1CC/C=C\[C@H]2OC34C=CCN(C(C)C)C(=O)[C@H]3N(CCO)C(=O)[C@@H]4C2C(=O)O1 (stereo not given in full)	0.689	0.987	-0.159	-0.228	-1.19	1.08	1.23	0.0746 (inactive)	-0.662	-0.134	-0.138	0.114 (inactive)	-0.486 (inactive)	0.323 (inactive)	-0.021	1.48 (inactive)	-0.159	-1.87	-0.355	-0.281
O=C1OCCC=C[C@H]2OC34C=CCN(c5ccc6ccccc6c5)C(=O)[C@H]3N(CCCO)C(=O)[C@@H]4C12 (stereo not given in full)	0.796	-2.38	-0.258	-0.736	-2.08	-0.962	-0.948	-0.0625 (inactive)	-0.723	-0.134	-1.63	0.312 (inactive)	-0.951 (inactive)	0.345 (inactive)	-0.939	0.843 (inactive)	-0.222	-2.16	-1.19	-0.295
C=CC[C@@H](OC(=O)Nc1ccc(SC)cc1)c1ccc(O)c(F)c1	0.401	0.601	-0.0729	0.165	-0.131	1.7	1.21	6.7 (inactive)	-0.277	-0.0645	0.803	-21.2 (active)	-19.9 (active)	-0.545 (inactive)	0.724	1.81 (inactive)	0.0276	0.713	-0.0238	-0.105
COc1ccc(C#Cc2ccc3c(c2)[C@]2(C(=O)N3)[C@H](c3ccc(O)cc3)N3[C@H](c4ccccc4)[C@H](c4ccccc4)OC(=O)[C@H]3[C@@H]2C(=O)Nc2nc3ccccc3s2)cc1	-0.552	-0.133	-0.0242	0.534	1.6	1.69	1.36	1.33 (inactive)	1.01	0.113	1.55	1.51 (inactive)	-0.924 (inactive)	-0.221 (inactive)	3.07	1.92 (inactive)	0.334	0.46	1.05	0.484
COCCOC(=O)N1C(=O)[C@@]2(c3cc(C#CC4(O)CCCCCC4)ccc31)[C@H](c1ccc(O)cc1)N1[C@H](c3ccccc3)[C@H](c3ccccc3)OC(=O)[C@H]1[C@@H]2C(=O)N1CCN(c2ncccn2)CC1	-0.133	0.837	0.0702	0.292	0.895	1.33	1.24	0.821 (inactive)	0.756	0.132	1.55	0.12 (inactive)	-0.247 (inactive)	1.07 (inactive)	2.57	-0.321 (inactive)	-0.0282	0.0969	0.987	-0.0234
CCN(CC)c1ccc(N2CC=CC34O[C@@H]5/C=C\CCCOC(=O)C5[C@H]3C(=O)N(C(C)CO)[C@@H]4C2=O)cc1 (stereo not given in full)	-0.136	-0.207	-0.175	-0.136	-0.0693	1.87	1.31	-0.768 (inactive)	-0.285	-0.236	0.428	-0.991 (inactive)	-1.47 (inactive)	-0.497 (inactive)	0.347	1.42 (inactive)	-0.243	-0.045	0.204	-0.189
CO[C@H]1O[C@H](CO)[C@@H](OC(=O)CCc2ccccc2)[C@@H]2OC(=O)[C@@H](Cc3ccccc3)C/C=C/C[C@H](Cc3ccccc3)C(=O)O[C@@H]12	-0.0519	0.595	-0.0962	0.242	0.185	0.438	0.756	0.248 (inactive)	0.671	0.0854	1.35	-0.0668 (inactive)	0.0286 (inactive)	5.61 (inactive)	1.25	0.241 (inactive)	-0.119	0.435	0.922	-0.067
COC(=O)[C@@]1(Cc2ccccc2)[C@H]2c3cc(C(=O)N4CCCC4)n(CCc4ccccn4)c3C[C@H]2CN1C(=O)c1ccccc1	0.223	0.487	-0.177	0.283	1.33	2.09	1.35	2.95 (inactive)	1.18	0.503	0.123	-0.789 (inactive)	0.741 (inactive)	0.0746 (inactive)	3.93	0.026 (inactive)	0.754	0.678	0.915	0.338
